# Values joined by “and” are separate entries in the source; they are usually repeats but may differ in a detail not shown here. Identical values can stand only once. Results filed as inconclusive are left out. Active and inactive are the calls of the source. Calls come from the whole dose curve; as a rule, active = well fitted inhibition curve with a large enough effect in the repeat runs; inconclusive = weak or mixed curves; inactive = flat fitted curve, though single readings scatter.
# Molecular target: Cytochrome P450 2D6 (Homo sapiens) (UniProt P10635)
# Sequence (P10635 whole entry, looked up): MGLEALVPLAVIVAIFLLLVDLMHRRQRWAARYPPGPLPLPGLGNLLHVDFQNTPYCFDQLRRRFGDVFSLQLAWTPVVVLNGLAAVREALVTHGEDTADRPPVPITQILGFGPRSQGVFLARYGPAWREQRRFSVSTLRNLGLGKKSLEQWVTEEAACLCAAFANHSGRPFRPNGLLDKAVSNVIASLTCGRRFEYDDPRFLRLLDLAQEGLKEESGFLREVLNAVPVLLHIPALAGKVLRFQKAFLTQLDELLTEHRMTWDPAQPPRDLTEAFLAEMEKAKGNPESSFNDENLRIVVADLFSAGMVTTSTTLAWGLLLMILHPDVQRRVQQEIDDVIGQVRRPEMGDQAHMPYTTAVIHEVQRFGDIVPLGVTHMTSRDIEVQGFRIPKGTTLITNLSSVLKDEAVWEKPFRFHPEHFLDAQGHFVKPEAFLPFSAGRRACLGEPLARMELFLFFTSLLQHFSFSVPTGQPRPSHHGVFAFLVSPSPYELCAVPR
# Experiment: Cytochrome P450 family 2 subfamily D member 6 (CYP2D6) small molecule antagonists: luciferase biochemical (cell-free) qHTS assay (AID 1645840); note: nearly all actives have a fitted effect of over 55% in size
# Conditions: P450-Glo CYP2D6 enzyme, luciferin luminescence, 1 h; series mostly up to 57.4 µM
# Description: National Center for Advancing Translational Sciences [NCATS] Assay Overview: Cytochrome P450 (CYP) enzymes are membrane-bound hemeproteins that play a key role in metabolism of drugs and xenobiotics. Assaying the effect of chemicals on CYP isozymes is useful to minimize the adverse drug reactions and toxicities in drug development process. Chemical compounds were tested for their effect on CYP enzyme activities by using P450-Glo (TM) screening systems (Promega Corporation, Madison, WI). These systems provide a luminescent method containing proluciferin substrates and are converted to luciferin products by CYP isozymes. The luciferin products formed are detected with a luciferin detection reagent, and the amount of light produced is proportional to CYP activity. P450-Glo (TM) CYP2D6 screening system (Catalog. No. V9890) was used to detect the compounds that interfere in CYP2D6 activity.
# Assay Protocol Summary: Two ul of enzyme-substrate mix was dispensed into medium binding white/solid 1536-well plates (Greiner Bio-One North America Inc., Monroe, NC) using a Flying Reagent Dispenser (FRD, Aurora Discovery, San Diego, CA). […] The assay plates were incubated at room temperature for 10 min. Then 2 ul of NADPH regeneration solution was added to each well of the assay plates using an FRD and incubated at room temperature for 1 h. The reaction was stopped by adding 4 ul of detection reagent using an FRD and after 20 min incubation at room temperature, the luminescence signal was measured using a ViewLux plate reader (Perkin Elmer, Shelton, CT). Data were expressed as relative luminescence units.
# % is set by controls: 0 for no effect and ±100 for the full control effect; potency is the fitted concentration of half-maximal effect.
SMILES,Potency,"activity change, negative = inhibition"
O=C(O)CCNC(=O)c1ccccc1,inactive,
CCCCCCCCCCCCCC(=O)OC(C)C,inactive,
CCOc1ccccc1OCCN[C@H](C)Cc1ccc(OC)c(S(N)(=O)=O)c1,15.5 µM (active),
FC(F)(F)C(F)(F)C(F)(F)C(F)(F)C(F)(F)C(F)(F)C(F)(F)C(F)(F)Br,inactive,
CCCCC(CC)COC(=O)/C=C/c1ccc(OC)cc1 (stereo not given),inactive,
CCc1nn(CCCN2CCN(c3cccc(Cl)c3)CC2)c(=O)n1CCOc1ccccc1,0.977 µM (active),
NC1CCN(c2nc3c(cc2F)c(=O)c(C(=O)O)cn3-c2ccc(F)cc2F)C1 (stereo not given),inactive,
CC(=O)OC[C@H]1O[C@@H](n2ncc(=O)[nH]c2=O)[C@H](OC(C)=O)[C@@H]1OC(C)=O,7.76 µM (active),
C[N+]1(C)CCC(=C(c2ccccc2)c2ccccc2)CC1,13.8 µM (active),
CC(=O)Nc1ccc(OC(=O)c2ccccc2OC(C)=O)cc1,15.5 µM (active),
C[C@H]1[C@H]2CC[C@H]3[C@@H]4CC=C5C[C@@H](N(C)C)CC[C@]5(C)[C@H]4CC[C@]23CN1C,inactive,
NCCNc1cccc2ccccc12,7.76 µM (active),
Cc1ncc(CO)c(C=O)c1O,inactive,
N=C(N)N1CCc2ccccc2C1,,3.13% [at 4.83 µM] (inactive)
N[C@H](C(=O)O)[C@@H](O)c1ccc(O)c(O)c1,inactive,
CN1CCN(C2=Nc3ccccc3Sc3ccc(Cl)cc32)CC1,15.5 µM (active),
COc1ccc(-c2cc(C(F)F)nn2-c2ccc(S(N)(=O)=O)cc2)cc1F,5.49 µM (active),
CCN(CC)CCOC(=O)C1(c2ccccc2)CCCC1,2.19 µM (active),
O=C1C(O)=C(O)C(=O)C(O)=C1O,inactive,
O=[N+]([O-])c1cccc(S(=O)(=O)NCCNS(=O)(=O)c2cccc([N+](=O)[O-])c2)c1,inactive,

SMILES,Potency,"activity change, negative = inhibition"
Cc1cc(NS(=O)(=O)c2ccc(N)cc2)nc(C)n1,inactive,
CCCCCCCCCCCCOCCOCCOCCOCCOCCOCCOCCOCCOCCO,12.3 µM (active),
CO[C@H]1C=CO[C@@]2(C)Oc3c(C)c(O)c4c(O)c(c(/C=N/N5CCN(C)CC5)c(O)c4c3C2=O)NC(=O)/C(C)=C\C=C[C@H](C)[C@H](O)[C@@H](C)[C@@H](O)[C@@H](C)[C@H](OC(C)=O)[C@@H]1C,inactive,
C[C@@]12C(=O)OC(=O)[C@]1(C)C1CCC2O1,inactive,
Nc1nc(-c2ccccc2)c(Br)c(=O)[nH]1,inactive,
CCOC(=O)c1c(N)sc2c1CCN(Cc1ccccc1)C2,0.0098 µM (active),
CC(C)[C@@H]1CC[C@@H](C)CC1=O,inactive,
CCCN(CCc1cccs1)[C@H]1CCc2c(O)cccc2C1,169 nM (active) and 195 nM (active),
O=[N+]([O-])c1ccc(/C=N\O)o1,13.8 µM (active),
O=C(N/N=C/c1ccc([N+](=O)[O-])o1)c1ccc(O)cc1,3.89 µM (active),
O=C1[C@H](CC[C@H](O)c2ccc(F)cc2)[C@@H](c2ccc(O)cc2)N1c1ccc(F)cc1,15.5 µM (active) and 9.52 µM (active),
CNCCc1ccccn1,inactive,
Cc1c(-c2ccccc2)oc2c(C(=O)OCCN3CCCCC3)cccc2c1=O,3.89 µM (active),
COc1ccc(C(Cl)=C(c2ccc(OC)cc2)c2ccc(OC)cc2)cc1,inactive,
CC(C)Nc1cccnc1N1CCN(C(=O)c2cc3cc(NS(C)(=O)=O)ccc3[nH]2)CC1,6.92 µM (active),
CCc1cc(Cl)c(OC)c(C(=O)NC[C@@H]2CCCN2CC)c1O,0.219 µM (active),
CO[C@]12C[C@@H](COC(=O)c3cncc(Br)c3)CN(C)[C@@H]1Cc1cn(C)c3cccc2c13,0.0155 µM (active),
CN(C)CCOC(c1ccc(Cl)cc1)c1ccccn1 (stereo not given),15.5 µM (active),
Cl/C(=C\n1cncn1)c1ccc(Cl)cc1Cl,4.9 µM (active),
O=C(Nc1ncc([N+](=O)[O-])s1)c1cccs1,13.8 µM (active),

# Source: PubChem BioAssay (NCATS)
